69 compounds from PubChem BioAssay AID686978 (National Center for Advancing Translational Sciences (NCATS), 2013) can be followed below.

Structures are written as SMILES. Screen size: about 420,000 compounds; about 64,000 (15%) were called active. Roughly 27% stayed inconclusive and do not appear here. Calls follow the shape of the dose curve; as a rule, active = well fitted inhibition curve with a large enough effect; inconclusive = small, poorly fitted or top-dose-only effect; inactive = flat fitted curve, though single readings scatter. A selection follows. Entries that show only a call come without a potency.
Potency is read from the fitted curve at half-maximal effect.

A short description of the assay: qHTS for Inhibitors of human tyrosyl-DNA phosphodiesterase 1 (TDP1): qHTS in cells in absence of CPT. Also: nearly all actives have a fitted effect of over 55% in size. The following applies: DT40 Tdp1-/- hTDP1 cells, no CPT, ATP luminescence, 48 h; activity change, negative = growth inhibition: at 46.2 µM (top of the series). A digest of the protocol: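 Cells were dispensed at 400 per well, compounds added by pin tool, plates incubated ≥48 hr at 37 °C, then CellTiter-Glo added for 30 min at room temperature before luminescence reading. Line: DT40 Tdp1-/- complemented with hTDP1; camptothecin omitted.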
Regarding `Cc1nnc(SCC(=O)N2CCN(c3ccccc3)CC2)n1-c1ccccc1`, the Potency entry was “inactive”.

For `COc1ccccc1NC(=O)CCCc1c[nH]c2ccccc12`, the Potency result is “inactive”. Under `COC(=O)N1CCC[C@@]2(CCN(C(=O)NC(C)C)C2)C1` stands “inactive”; under `Cn1cccc1/C=N/NC(=O)c1ccc(OC(F)(F)C(F)F)cc1`, “inactive”; under `Cc1noc(NS(=O)(=O)c2ccc(N3CC(O)=C(c4ccccc4)C3=N)cc2)c1C`, “inactive”. Under `Cn1c(SCc2c(F)cccc2Cl)nnc1-c1cnccn1` stands “inactive”.

As to `CCOC(=O)C1CCN(C(=O)c2ccc3c(=O)n4nc(Nc5ccccc5CC)sc4nc3c2)CC1`, the Potency is 10.3 µM (active).

`O=C(C1=C[C@H](c2coc3ccccc3c2=O)C[C@H](OCc2ccc(CO)cc2)O1)N1CCN(Cc2ccccc2)CC1`: the Potency was 18.4 µM (active). Turning to `COC(=O)c1c(-c2ccc(C)cc2)csc1N`, the Potency result was “inactive”. Under `COCc1c(C(=O)N/N=C(\C)c2ccncc2)nnn1-c1nonc1N` stands “inactive”; under `CCc1nc2ccc(C(=O)Nc3cccc(OC)c3)cn2c1N(CCC(C)C)CCN(C)C`, “inactive”. Consider `COc1cc(CCC(=O)OCC(=O)Nc2cccc(S(N)(=O)=O)c2)cc(OC)c1OC`, for which the Potency result was “inactive”. The result for `COc1ccc2cc(S(=O)(=O)Nc3ccccn3)ccc2c1` reads “inactive”. Under `COc1ccc(S(=O)(=O)N2CCc3ccccc32)cc1C(=O)Nc1cc(S(C)(=O)=O)ccc1Cl` stands 4.61 µM (active); under `C=CCOc1ccc(/C=C/C(=O)OCC(=O)NCC2CCCO2)cc1` (centres undefined), “inactive”. Consider `CSc1ccccc1NC(=O)Cc1ccc(Br)cc1`, for which the Potency result is “inactive”. The result for `COc1ccc(/C=N/S(=O)(=O)c2ccccc2)cc1OC` reads “inactive”; that for `CCCc1nc(-c2ccccc2O)n(-c2ccccc2)n1`, “inactive”; that for `Cc1ccc(NC2CCCN(C(=O)CCC3(C)CC3)C2)cc1C` (centres undefined), “inactive”. Under `COc1ccc(C2(C#N)CCC(C(=O)O)CC2)cc1OC1CCCC1` (centres undefined) stands “inactive”; under `Cn1c(SCC(=O)Nc2cccc(NC(=O)c3cccs3)c2)nnc1-c1ccncc1`, “inactive”. The result for `COc1ccc(/C=C2/SC(=O)N(CCCCCC(=O)Nc3ccccc3C(=O)O)C2=S)cc1` reads “inactive”. `Cc1cccc(NC(=S)N2CCC(O)CC2)c1C`: the Potency entry is “inactive”.

Turning to `COc1ccc(C(=O)Nc2nc(-c3ccc(S(=O)(=O)N4CCOCC4)cc3)cs2)cc1`, the Potency is 20.6 µM (active). Under `O=C(NCC(=O)N1CCN(c2ncc(C(F)(F)F)cc2Cl)CC1)c1ccc(Br)o1` stands 18.4 µM (active); under `NS(=O)(=O)c1cccnc1Nc1cccc(Cl)c1`, “inactive”; under `CC1CN(/C=C/C(=O)C(F)(F)F)CC(C)O1` (centres undefined), “inactive”. The result for `CSc1ccc(NC(=O)/C=C/C(=O)O)cc1` reads “inactive”; that for `COc1ccc(OCC(=O)Nc2ccc(NC(=O)c3ccco3)c(C)c2)cc1`, “inactive”. With `CCOc1ccc(CN2CCN(CCCc3ccccc3)C(CCO)C2)cc1` (centres undefined), the Potency was 20.6 µM (active).

On to `O=C(NC(=S)Nc1ccccc1N1CCCCC1)c1ccc(F)cc1`, for which the Potency result was “inactive”. The result for `O=C1CC(=O)Nc2cc(S(=O)(=O)N3CCN(c4cccc(C(F)(F)F)c4)CC3)ccc2N1` reads “inactive”; that for `CCC(C)(C)NC(=O)CN(Cc1cccs1)C(=O)CNS(=O)(=O)c1ccc(F)cc1`, “inactive”; that for `Cc1nn(C)c(C)c1C(C)NC(=O)c1ccc(OC2CCN(Cc3ccccn3)CC2)cc1` (centres undefined), “inactive”. Under `CCN(CC)C(=O)[C@H]1C[C@H](CC(=O)NCC23CC4CC(CC(C4)C2)C3)C(=O)N2CCc3c([nH]c4cc(CCC(=O)N(C)C)ccc34)[C@]12C` stands 18.4 µM (active); under `Cc1noc(C)c1NC(=O)Nc1ccc2c(c1)C(=O)N([C@H](C)CO)C[C@H](C)[C@@H](CN(C)C(=O)Nc1ccccc1)O2`, “inactive”. Under `Cc1nnsc1S(=O)(=O)Cc1ccccc1Cl` stands “inactive”; under `Cc1cccc(NC(=O)COC(=O)CCc2ccccc2)c1C`, “inactive”; under `COc1ccc(OC)c(Cc2nnc(CCC(=O)NC3CCCC3)o2)c1`, “inactive”. Take `CCSc1nnc(SCC(=O)NNC(=O)c2ccccc2F)s1`: the Potency entry is “inactive”. Under `CO/N=C(\C(=O)N[C@@H]1C(=O)N2C(C(=O)O)=C(COC(C)=O)CS[C@H]12)c1csc(N)n1` (stereo in doubt) stands “inactive”. Under `Cc1ccc(CNC(=O)C2CCCN2C(=O)NCc2ccccc2)cc1` (centres undefined) stands “inactive”; under `COc1ccc(C(=O)NCc2ccc(C)cc2)cc1S(=O)(=O)N1CCCC1`, “inactive”. On to `Cn1c(SCC(=O)NC2CCCCC2)nnc1-c1ccc(N)cc1`, for which the Potency entry was “inactive”.

Take `Cc1cc(C)c2nc(N3CCC(C(=O)NCCN4CCOCC4)CC3)sc2c1`: the Potency result was “inactive”. The result for `O=C(N/N=C/c1ccsc1)c1cc(O)cc(O)c1` reads “inactive”.

On to `CC1CCc2c(sc3nc4n(c(=O)c23)CCS4)C1` (centres undefined), for which the Potency result is “inactive”.

As for `Cc1cnc(C(=O)N2CCCC(N3CCN(c4ccccc4F)CC3)C2)cn1` (centres undefined), the Potency result was “inactive”. The result for `CCOC(=O)C1(Cc2cccc(OC)c2)CCN(C(C)CC(C)(C)O)CC1` (centres undefined) reads “inactive”; that for `COC(=O)CNC(=O)c1cc(-c2ccncc2)nc2ccccc12`, “inactive”. `Cc1ccc(N2C(=O)CC(Sc3ncn[nH]3)C2=O)cc1` (centres undefined): the Potency is 4.61 µM (active). For `N#C[C@]1(S(=O)(=O)c2ccccc2)C[C@@H]2ON=C(c3cccc(Br)c3)[C@@H]2C1`, the Potency was 6.51 µM (active). With `CCOc1ccccc1CNS(=O)(=O)c1cc(-c2cc(C)no2)ccc1C`, the Potency result was “inactive”.

In the case of `O=C(Nc1ccc2nc(SCC(=O)N3CCc4ccccc43)sc2c1)c1ccccc1F`, the Potency entry is “inactive”. The result for `COc1cc(NS(=O)(=O)c2ccc(N=Cc3c(C)[nH]n(-c4ccccc4)c3=O)cc2)nc(OC)n1` reads “inactive”; that for `OC(C#CCN1CCOCC1)(c1ccccc1)C1CCCCC1` (centres undefined), “inactive”; that for `Cc1ccc(-c2cc(C(=O)N/N=C/C=C/c3ccco3)c3ccccc3n2)cc1C`, 8.2 µM (active). Regarding `Cn1nccc1C(=O)NC1CCCc2c1cnn2-c1ccc(F)cc1F` (centres undefined), the Potency was 1.64 µM (active). Under `CC1(C)Cc2c(sc3nc(SCC(=O)NCc4ccccc4)n(-c4ccccc4)c(=O)c23)CS1` stands “inactive”. Under `CNC[C@H](CC1CCCCC1)NC[C@H](NCCC1CCCC1)[C@H](C)O` stands 20.6 µM (active). Under `O=C(CSc1ccc2nnc(-c3ccccc3)n2n1)N1CCCc2ccccc21` stands “inactive”; under `O=C(CN1CCOCC1)Nc1cccc([N+](=O)[O-])c1`, “inactive”; under `O=C(CCNS(=O)(=O)c1ccc(Br)cc1)NCC1CCCO1` (centres undefined), “inactive”. `CCOc1ccc(CCNC(=O)c2ccc3c(c2)sc2nc(-c4ccc(F)cc4)cn23)cc1OCC`: the Potency is 5.8 µM (active). Under `COc1ccc(N2CCN(C(=O)c3ccc(N4CCCCS4(=O)=O)cc3)CC2)cc1` stands “inactive”; under `Cc1ccccc1N1CC(C(=O)Nc2ccc3c(c2)OCO3)CC1=O` (centres undefined), “inactive”; under `O=C(NC1CCCCC1)c1ccc2c(=O)n(CC3CCCO3)c(=O)[nH]c2c1` (centres undefined), “inactive”.

Regarding `O=C(c1csnn1)N1CCC2(CCN(Cc3nccs3)CC2)CC1`, the Potency result is “inactive”. `COc1ccc(CCCNC(=O)C2Cc3c(-c4cccc(C(N)=O)c4)ccnc3O2)cc1` (centres undefined): the Potency is 16.4 µM (active).
